From PubChem BioAssay AID493248 (Broad Institute, 2011)
Among all 2,300 compounds or so, about 1,400 (61%) were called active. Roughly 7% stayed inconclusive and do not appear here. How the calls were made is not given here. The set was probably picked from earlier hits. Only a sample is shown. Potency and affinity values are given separately.

These compounds were tested against FAD-linked sulfhydryl oxidase ALR (Homo sapiens) (UniProt P55789) (assay: ALR-catalysed DTT oxidation blockers – biochemical, H2O2 detection, luminescence, cherry-pick, dose response (AID 493248)). Conditions: purified ALR, H2O2 HRP-luminol luminescence; at 10 µM (top of the series).
FAD-linked sulfhydryl oxidase ALR (Homo sapiens), sequence (P55789 whole entry, looked up): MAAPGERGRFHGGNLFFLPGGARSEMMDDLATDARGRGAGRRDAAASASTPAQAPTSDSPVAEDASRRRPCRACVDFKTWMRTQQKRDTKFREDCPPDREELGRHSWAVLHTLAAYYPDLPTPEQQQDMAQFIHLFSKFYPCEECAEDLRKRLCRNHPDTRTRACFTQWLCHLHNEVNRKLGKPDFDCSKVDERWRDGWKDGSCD
Work on CSc1nnc(-c2ccncc2)n1CCCN1CCCC1=O yielded an activity change, negative = inhibition of 69.3%.
In the case of Cc1cc(C(=O)CN2C(=O)CCC2=O)c(C)n1Cc1ccccc1, the activity change, negative = inhibition is reported as -73.3%.
With CS(=O)(=O)N(CC(=O)NCc1ccccn1)Cc1ccc(Cl)cc1 the activity change, negative = inhibition was 128%.
Work on N#CCC(=O)Nc1ccc(C(=O)NCCc2c[nH]c3ccccc23)cc1 yielded an activity change, negative = inhibition of -21.6%.
Compound COC(=O)[C@@H](N)Cc1ccc(O)c(O)c1 has an activity change, negative = inhibition of -110%.
For Cc1cccn2cc(CNc3ccccc3)nc12, the activity change, negative = inhibition was -7.4%.
CC(=O)Nc1cccc(NC(=O)c2cccc(-c3ccc(O)cc3)c2)c1 showed an activity change, negative = inhibition of 64.6%.
Cc1cc(C)n2nc(C(=O)N/N=C/c3ccc(O)cc3)nc2n1 was tested, and the activity change, negative = inhibition was -107%.
Compound COc1cc(/C=N/N2C(=O)C3C4C=CC(CC4)C3C2=O)ccc1O (stereo not given) has an activity change, negative = inhibition of -104%.
Work on Nc1nnnn1/N=C/c1ccc(O)cc1 yielded an activity change, negative = inhibition of -84.1%.
With S=c1[nH]nc(C2CCCCC2)n1/N=C/c1cccs1 the activity change, negative = inhibition was -12.9%.
Compound CC(=O)c1cc(CC=C(C)C)c(O)cc1O has an activity change, negative = inhibition of 11.5%.
With Cc1cccc(C(=O)Nc2onc(C)c2C#N)c1 the activity change, negative = inhibition was -51.1%.
For O=C(Nc1nnc(-c2ccco2)o1)c1cccc(Cl)c1, the activity change, negative = inhibition was -18.4%.
For Cc1[nH]nc(-c2ccc(O)cc2O)c1-c1nc2ccccc2s1, the activity change, negative = inhibition was 368%.
CC(C)c1ccc(NC2CCCN(C(=O)CCN3CCCC3=O)C2)cc1 (stereo not given) showed an activity change, negative = inhibition of -61%.
For COc1ccc(NC2CCCN(C(=O)Cn3ccc(C)n3)C2)cc1OC (stereo not given), the activity change, negative = inhibition was 108%.
O=C(CCc1ccncc1)N1CCCC(Nc2ccc(F)c(F)c2)C1 (stereo not given) showed an activity change, negative = inhibition of -11.3%.
Compound CC(C)N1C(=O)C2C(c3ccccc3O)NC(C)(C(=O)O)C2C1=O (stereo not given) has an activity change, negative = inhibition of 4.76%.
In the case of CCc1c(C(=O)NCc2cnn(C)c2)csc1C, the activity change, negative = inhibition is reported as -7.16%.
Cc1cccc(CSc2nn3c(=O)c(C)nnc3s2)c1 was tested, and the activity change, negative = inhibition was -99.2%.
For Cc1nc2ccc(S(=O)(=O)NC(C(=O)Nc3nccs3)C(C)C)cc2s1 (stereo not given), the activity change, negative = inhibition was -35.5%.
COc1ccc(NC(=O)CNS(=O)(=O)c2ccc3nc(C)sc3c2)c(OC)c1 was tested, and the activity change, negative = inhibition was -62.8%.
Cc1ccc(CNC(=O)C(NS(=O)(=O)c2ccc3nc(C)sc3c2)C(C)C)cc1 (stereo not given) gave an activity change, negative = inhibition of 40.5%.
C/C(=N\NS(=O)(=O)c1ccc(Cl)cc1)c1ccc(O)cc1 was tested, and the activity change, negative = inhibition was -79.4%.
Cc1cc(NC(=O)Nc2cccc(C)c2C)no1 was tested, and the activity change, negative = inhibition was -49%.
For CC(=O)Nc1cccc(N=NN2CCCCC2)c1, the activity change, negative = inhibition was 26.8%.
With O=C(Nc1ccccc1N1CCCC1)c1cccnc1 the activity change, negative = inhibition was -34.6%.
CC(=O)Nc1ccc(S(=O)(=O)NNC(=O)c2cccc(Cl)c2)cc1 was tested, and the activity change, negative = inhibition was -37.6%.
Work on Cc1cc(NC(=O)c2ccoc2C)ccc1Br yielded an activity change, negative = inhibition of -11.3%.
With CCc1nnc(NS(=O)(=O)c2ccc(NC(=O)OC)cc2)s1 the activity change, negative = inhibition was -99.5%.
Compound COc1ccc(S(=O)(=O)Nc2nc3ccccc3nc2Nc2cccc(C(=O)O)c2)cc1 has an activity change, negative = inhibition of -80.5%.
Compound Cc1nc2ccc(Br)cn2c1NC(C)(C)C has an activity change, negative = inhibition of 15.9%.
O=C1CSC(c2ccccc2)N1c1ccc([N+](=O)[O-])cc1 (stereo not given) showed an activity change, negative = inhibition of -50.9%.
For COc1ccc(C2SCC(=O)N2Cc2ccccc2)cc1 (stereo not given), the activity change, negative = inhibition was -33.1%.
For Cc1noc(NS(=O)(=O)c2ccc(NC(=O)CCN3C(=O)c4ccccc4C3=O)cc2)c1C, the activity change, negative = inhibition was -21.6%.
Work on O=C(O)CCCC(=O)N1CCN(c2nc(-c3ccccc3)c3ccccc3n2)CC1 yielded an activity change, negative = inhibition of -0.988%.
COc1ccc(N=C2C(=O)Nc3ccccc32)cc1 showed an activity change, negative = inhibition of -24.8%.
Compound Cc1ccc(N(C(=O)c2cccs2)C2C=CS(=O)(=O)C2)cc1 (stereo not given) has an activity change, negative = inhibition of -56.3%.
Work on COc1ccc(Nc2nccc(-c3cccc(N)c3)n2)cc1 yielded an activity change, negative = inhibition of -11.7%.
Compound CC1CCC2(CC1)NC(=S)N(c1ccccc1)N2 (stereo not given) has an activity change, negative = inhibition of -28.1%.
COC(=O)c1sccc1NC(=O)c1cc(C)on1 gave an activity change, negative = inhibition of -8.04%.
For Cn1c(CNc2ccc(O)cc2)nc2ccccc21, the activity change, negative = inhibition was -101%.
Work on COc1ccc(N2CCN(c3ncccn3)CC2)cc1 yielded an activity change, negative = inhibition of -8.28%.
In the case of Cc1nn(C)c(Nc2ccc(Br)cc2)c1Br, the activity change, negative = inhibition is reported as -46.2%.
Compound Cc1ccccc1NC(=O)CNc1ccccc1N1CCCCC1 has an activity change, negative = inhibition of -89.6%.
COc1ccc(S(=O)(=O)N2CCC(C(=O)Nc3ccccc3N3CCCC3)CC2)cc1OC was tested, and the activity change, negative = inhibition was -28.9%.
COC(=O)c1c(NC(=O)CN2CCN(Cc3ccc4c(c3)OCO4)CC2)sc(C)c1C was tested, and the activity change, negative = inhibition was -8.94%.
For O=C(Nc1ccccc1N1CCCC1)c1cccc(F)c1, the activity change, negative = inhibition was -3.33%.
c1ccc2c(c1)CSc1ccccc1N2 showed an activity change, negative = inhibition of -6.27%.
With CC1CN(C(=O)Nc2ccc3snnc3c2)c2ccccc21 (stereo not given) the activity change, negative = inhibition was -13.6%.
CCCCCC(=O)N/N=C/c1ccc(N(C)C)cc1 showed an activity change, negative = inhibition of -20.3%.
Compound O=C(CNC(=O)c1ccccc1Br)N/N=C/c1ccc(O)cc1 has an activity change, negative = inhibition of -106%.
CN(C)c1ccc(C=Nc2cnn(C)c2C(N)=O)cc1 gave an activity change, negative = inhibition of -35.9%.
Compound CN(C)c1ccc(/C=N/NC(=O)c2sccc2-n2cccc2)cc1 has an activity change, negative = inhibition of -99%.
Work on CCn1c(NC(=O)c2ccc(C)cc2)c2ccccc2nc1=O yielded an activity change, negative = inhibition of -48.8%.
With O=C1Oc2ccccc2C(=O)/C1=C\N1CCN(c2ccccc2)CC1 the activity change, negative = inhibition was -15.7%.
O=Cc1c(Sc2ccccc2)nc2ccccn2c1=O was tested, and the activity change, negative = inhibition was -18.4%.
For Cc1ccc(S(=O)(=O)Nc2c(O)ccc3ccccc23)cc1, the activity change, negative = inhibition was 13.8%.
In the case of COc1ccc(OC)c(S(=O)(=O)Nc2cccc3c(O)cccc23)c1, the activity change, negative = inhibition is reported as 31.7%.
